The supplement of paper PMC11732987, “Enantioselective OTUD7B fragment discovery through chemoproteomics screening and high-throughput optimisation” (Communications Chemistry, 2025)

How the values were obtained:
Assay in all cases: log2 ratio of Biotin-Ahx-Ub-VS probe labelling (fragment/DMSO); higher = less target engagement (more negative = stronger competition), active = hit call of the paper (q ≤ 0.05, log2 ratio ≤ -1)
Details in all cases: compound concentration: 200 uM; treatment time: 3 h
[1] = target: USP34 (UniProt Q70CQ2)
Sequence of USP34 (Q70CQ2 whole entry, the tested form may be a part): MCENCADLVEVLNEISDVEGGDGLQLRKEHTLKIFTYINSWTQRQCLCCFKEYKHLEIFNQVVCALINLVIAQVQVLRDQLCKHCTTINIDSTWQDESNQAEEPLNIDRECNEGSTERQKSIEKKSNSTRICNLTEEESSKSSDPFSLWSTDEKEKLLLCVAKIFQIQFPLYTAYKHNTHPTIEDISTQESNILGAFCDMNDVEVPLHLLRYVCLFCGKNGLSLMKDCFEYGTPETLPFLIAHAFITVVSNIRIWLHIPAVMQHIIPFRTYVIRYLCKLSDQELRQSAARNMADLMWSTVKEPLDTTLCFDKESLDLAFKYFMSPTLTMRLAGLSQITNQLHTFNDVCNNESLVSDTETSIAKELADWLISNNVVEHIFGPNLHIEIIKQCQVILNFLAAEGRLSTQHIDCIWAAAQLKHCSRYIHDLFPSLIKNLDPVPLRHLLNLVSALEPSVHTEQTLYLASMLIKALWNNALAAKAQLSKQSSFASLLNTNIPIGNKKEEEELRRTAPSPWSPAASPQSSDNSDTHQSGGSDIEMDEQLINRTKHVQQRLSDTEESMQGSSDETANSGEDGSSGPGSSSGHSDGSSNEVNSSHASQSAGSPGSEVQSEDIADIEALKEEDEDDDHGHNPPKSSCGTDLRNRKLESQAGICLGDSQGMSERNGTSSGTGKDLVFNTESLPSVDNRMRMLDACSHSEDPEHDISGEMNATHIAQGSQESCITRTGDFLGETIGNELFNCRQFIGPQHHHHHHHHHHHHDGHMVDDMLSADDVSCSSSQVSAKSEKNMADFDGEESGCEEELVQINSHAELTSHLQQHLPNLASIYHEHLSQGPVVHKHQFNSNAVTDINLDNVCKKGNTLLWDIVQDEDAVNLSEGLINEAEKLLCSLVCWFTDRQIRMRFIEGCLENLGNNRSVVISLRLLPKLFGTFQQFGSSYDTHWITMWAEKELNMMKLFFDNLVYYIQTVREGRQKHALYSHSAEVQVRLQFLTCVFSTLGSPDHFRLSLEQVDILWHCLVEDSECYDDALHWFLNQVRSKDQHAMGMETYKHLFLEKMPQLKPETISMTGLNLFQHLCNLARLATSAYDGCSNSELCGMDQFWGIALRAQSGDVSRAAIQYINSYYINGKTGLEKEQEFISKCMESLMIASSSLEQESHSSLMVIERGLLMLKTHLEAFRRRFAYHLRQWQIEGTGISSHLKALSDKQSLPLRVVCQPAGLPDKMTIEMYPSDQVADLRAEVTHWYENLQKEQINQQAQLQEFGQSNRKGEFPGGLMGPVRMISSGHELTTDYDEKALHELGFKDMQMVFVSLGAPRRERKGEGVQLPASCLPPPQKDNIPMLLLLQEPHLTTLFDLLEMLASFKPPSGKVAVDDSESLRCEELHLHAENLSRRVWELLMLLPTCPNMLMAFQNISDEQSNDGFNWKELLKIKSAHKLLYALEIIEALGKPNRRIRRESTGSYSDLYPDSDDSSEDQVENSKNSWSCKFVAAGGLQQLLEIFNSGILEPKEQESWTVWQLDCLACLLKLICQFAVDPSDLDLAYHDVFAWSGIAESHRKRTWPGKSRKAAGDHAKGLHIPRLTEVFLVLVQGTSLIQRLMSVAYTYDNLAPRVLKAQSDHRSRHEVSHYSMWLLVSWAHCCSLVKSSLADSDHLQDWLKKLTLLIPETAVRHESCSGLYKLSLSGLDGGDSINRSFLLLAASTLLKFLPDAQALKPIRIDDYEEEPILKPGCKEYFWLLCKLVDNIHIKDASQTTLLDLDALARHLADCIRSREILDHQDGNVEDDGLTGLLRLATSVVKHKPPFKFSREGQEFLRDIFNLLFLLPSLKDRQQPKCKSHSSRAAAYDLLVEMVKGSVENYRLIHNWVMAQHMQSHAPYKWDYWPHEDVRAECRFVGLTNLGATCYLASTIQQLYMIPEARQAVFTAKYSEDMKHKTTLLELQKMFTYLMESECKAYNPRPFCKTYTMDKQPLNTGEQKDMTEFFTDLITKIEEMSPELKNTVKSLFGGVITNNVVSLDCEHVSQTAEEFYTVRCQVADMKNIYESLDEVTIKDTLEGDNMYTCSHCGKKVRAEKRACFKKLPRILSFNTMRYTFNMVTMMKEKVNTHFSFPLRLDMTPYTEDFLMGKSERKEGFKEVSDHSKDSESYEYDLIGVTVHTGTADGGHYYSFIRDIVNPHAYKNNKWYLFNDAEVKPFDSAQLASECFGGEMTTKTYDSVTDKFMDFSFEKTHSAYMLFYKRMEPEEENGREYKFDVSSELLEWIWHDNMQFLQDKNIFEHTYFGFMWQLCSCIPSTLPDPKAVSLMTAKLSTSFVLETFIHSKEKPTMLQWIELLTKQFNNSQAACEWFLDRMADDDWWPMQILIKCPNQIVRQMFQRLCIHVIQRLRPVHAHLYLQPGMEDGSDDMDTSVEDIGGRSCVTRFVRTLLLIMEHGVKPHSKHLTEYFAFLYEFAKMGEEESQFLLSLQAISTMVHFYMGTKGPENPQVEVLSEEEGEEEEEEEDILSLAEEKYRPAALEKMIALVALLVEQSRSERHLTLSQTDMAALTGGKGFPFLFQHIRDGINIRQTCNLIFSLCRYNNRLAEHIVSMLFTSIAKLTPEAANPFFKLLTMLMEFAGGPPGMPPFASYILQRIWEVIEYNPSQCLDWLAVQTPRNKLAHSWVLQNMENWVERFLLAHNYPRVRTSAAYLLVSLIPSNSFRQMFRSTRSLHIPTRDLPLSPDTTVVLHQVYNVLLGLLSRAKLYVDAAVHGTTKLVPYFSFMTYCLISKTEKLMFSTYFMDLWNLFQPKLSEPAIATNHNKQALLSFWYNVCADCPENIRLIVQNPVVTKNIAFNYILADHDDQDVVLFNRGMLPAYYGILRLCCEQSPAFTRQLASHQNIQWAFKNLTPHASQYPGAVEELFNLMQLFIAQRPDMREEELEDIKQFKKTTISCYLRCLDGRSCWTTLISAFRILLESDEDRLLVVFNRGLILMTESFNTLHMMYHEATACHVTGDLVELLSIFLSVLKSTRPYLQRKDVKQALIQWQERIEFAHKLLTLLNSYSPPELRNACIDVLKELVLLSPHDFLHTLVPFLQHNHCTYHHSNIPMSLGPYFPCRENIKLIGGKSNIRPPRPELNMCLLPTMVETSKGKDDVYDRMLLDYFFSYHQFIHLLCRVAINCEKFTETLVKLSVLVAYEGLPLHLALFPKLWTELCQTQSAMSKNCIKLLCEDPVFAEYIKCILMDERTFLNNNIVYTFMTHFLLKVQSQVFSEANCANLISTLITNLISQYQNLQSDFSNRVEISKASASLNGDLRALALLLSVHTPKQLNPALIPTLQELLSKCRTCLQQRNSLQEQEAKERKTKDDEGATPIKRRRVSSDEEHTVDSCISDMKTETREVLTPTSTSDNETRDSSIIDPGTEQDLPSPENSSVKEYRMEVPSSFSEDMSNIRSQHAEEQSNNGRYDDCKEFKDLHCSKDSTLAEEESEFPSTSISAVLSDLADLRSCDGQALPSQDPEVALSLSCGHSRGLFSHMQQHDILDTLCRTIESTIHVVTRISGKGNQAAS
Method in brief: (§1)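 Using Biotin-Ahx-Ub-VS at 0.5 µM final for 1 h, DUBs were labelled in HEK293T lysate (495 µg per sample) that had first been treated in triplicate with fragment at 200 µM or vehicle for 3 h. NeutrAvidin enrichment, LysC and trypsin digestion and diaPASEF LC-MS/MS followed. Spectronaut label-free quantities were global-median-normalised. Values are average log2 fragment/vehicle ratios by unpaired t-test, using proteins with ≥2 unique peptides.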

[2] = target: T1, USP36 (UniProt Q9P275)
T1 sequence (whole entry): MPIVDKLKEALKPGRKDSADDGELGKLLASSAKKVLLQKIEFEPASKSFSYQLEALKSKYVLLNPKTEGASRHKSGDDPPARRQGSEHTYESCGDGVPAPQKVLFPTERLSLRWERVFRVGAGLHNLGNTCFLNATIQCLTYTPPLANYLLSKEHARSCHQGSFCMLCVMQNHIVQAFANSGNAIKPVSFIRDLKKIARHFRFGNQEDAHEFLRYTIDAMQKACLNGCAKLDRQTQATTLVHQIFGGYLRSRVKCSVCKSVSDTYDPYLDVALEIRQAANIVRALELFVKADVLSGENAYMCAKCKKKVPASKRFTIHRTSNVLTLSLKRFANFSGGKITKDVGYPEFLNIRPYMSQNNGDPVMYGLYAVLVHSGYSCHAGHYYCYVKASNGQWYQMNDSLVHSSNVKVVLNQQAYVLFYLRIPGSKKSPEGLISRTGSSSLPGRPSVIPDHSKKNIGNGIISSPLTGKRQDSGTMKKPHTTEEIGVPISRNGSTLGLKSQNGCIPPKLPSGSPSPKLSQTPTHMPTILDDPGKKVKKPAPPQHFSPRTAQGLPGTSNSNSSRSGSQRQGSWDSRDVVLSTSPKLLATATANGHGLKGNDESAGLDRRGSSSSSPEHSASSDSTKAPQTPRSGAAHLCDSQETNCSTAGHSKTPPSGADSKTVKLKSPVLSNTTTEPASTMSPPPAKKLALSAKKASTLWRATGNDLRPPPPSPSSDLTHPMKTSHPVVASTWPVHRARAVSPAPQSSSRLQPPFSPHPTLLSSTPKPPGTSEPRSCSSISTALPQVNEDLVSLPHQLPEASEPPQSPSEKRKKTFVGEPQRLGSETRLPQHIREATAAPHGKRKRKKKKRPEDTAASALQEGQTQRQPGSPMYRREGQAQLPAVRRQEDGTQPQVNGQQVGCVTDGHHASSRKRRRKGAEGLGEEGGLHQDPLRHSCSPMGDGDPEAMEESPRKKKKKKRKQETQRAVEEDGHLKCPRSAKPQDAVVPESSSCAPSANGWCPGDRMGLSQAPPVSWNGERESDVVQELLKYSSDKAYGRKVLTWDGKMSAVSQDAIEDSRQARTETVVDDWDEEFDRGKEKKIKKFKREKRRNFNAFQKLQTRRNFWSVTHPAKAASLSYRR
Method in brief: as §1

[3] = target: T2, USP38 (UniProt Q8NB14)
T2 sequence (whole entry): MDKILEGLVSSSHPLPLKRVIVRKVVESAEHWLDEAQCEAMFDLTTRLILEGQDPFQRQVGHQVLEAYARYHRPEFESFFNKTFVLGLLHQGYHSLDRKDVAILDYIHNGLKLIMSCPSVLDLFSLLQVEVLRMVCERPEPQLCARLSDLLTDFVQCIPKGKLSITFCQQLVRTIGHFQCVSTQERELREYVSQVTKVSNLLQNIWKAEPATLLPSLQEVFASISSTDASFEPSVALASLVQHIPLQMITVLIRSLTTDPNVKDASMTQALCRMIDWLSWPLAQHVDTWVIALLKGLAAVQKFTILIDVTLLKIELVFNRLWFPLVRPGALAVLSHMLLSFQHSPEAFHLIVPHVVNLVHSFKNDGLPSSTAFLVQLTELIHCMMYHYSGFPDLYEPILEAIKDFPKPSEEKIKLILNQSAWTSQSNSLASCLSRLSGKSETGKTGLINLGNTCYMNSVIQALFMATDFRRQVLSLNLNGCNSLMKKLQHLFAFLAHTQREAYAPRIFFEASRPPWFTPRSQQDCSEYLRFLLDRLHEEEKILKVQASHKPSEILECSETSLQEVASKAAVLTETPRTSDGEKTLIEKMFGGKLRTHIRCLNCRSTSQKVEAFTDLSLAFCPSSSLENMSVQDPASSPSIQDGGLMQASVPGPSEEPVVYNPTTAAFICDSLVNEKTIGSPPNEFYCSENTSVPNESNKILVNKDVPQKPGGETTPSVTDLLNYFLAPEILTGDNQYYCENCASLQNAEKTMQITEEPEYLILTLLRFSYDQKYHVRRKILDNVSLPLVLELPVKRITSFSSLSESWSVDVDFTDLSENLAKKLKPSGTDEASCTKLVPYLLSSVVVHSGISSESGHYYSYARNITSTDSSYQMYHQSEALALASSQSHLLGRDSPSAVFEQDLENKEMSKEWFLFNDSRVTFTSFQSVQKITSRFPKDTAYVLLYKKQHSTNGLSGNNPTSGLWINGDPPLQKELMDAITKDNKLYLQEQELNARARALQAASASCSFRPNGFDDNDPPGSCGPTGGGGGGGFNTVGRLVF
Method in brief: as §1

[4] = target: T3, USP39 (UniProt Q53GS9)
T3 sequence (whole entry): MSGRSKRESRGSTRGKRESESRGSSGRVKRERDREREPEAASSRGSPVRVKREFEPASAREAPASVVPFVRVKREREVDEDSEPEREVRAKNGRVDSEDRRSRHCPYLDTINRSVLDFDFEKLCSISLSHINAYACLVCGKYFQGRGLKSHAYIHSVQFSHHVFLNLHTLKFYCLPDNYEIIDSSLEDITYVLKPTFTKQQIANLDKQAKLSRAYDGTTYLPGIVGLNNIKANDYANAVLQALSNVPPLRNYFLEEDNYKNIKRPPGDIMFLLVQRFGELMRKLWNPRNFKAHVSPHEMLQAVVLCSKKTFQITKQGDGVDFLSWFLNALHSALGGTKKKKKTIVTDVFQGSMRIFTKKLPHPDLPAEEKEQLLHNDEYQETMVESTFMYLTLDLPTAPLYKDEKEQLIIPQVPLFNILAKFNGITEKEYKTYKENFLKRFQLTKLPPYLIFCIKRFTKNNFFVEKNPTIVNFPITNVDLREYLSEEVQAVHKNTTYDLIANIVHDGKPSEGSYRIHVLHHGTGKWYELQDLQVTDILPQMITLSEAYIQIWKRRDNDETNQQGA
Method in brief: as §1

[5] = target: T4, USP4 (UniProt Q13107)
T4 sequence (whole entry): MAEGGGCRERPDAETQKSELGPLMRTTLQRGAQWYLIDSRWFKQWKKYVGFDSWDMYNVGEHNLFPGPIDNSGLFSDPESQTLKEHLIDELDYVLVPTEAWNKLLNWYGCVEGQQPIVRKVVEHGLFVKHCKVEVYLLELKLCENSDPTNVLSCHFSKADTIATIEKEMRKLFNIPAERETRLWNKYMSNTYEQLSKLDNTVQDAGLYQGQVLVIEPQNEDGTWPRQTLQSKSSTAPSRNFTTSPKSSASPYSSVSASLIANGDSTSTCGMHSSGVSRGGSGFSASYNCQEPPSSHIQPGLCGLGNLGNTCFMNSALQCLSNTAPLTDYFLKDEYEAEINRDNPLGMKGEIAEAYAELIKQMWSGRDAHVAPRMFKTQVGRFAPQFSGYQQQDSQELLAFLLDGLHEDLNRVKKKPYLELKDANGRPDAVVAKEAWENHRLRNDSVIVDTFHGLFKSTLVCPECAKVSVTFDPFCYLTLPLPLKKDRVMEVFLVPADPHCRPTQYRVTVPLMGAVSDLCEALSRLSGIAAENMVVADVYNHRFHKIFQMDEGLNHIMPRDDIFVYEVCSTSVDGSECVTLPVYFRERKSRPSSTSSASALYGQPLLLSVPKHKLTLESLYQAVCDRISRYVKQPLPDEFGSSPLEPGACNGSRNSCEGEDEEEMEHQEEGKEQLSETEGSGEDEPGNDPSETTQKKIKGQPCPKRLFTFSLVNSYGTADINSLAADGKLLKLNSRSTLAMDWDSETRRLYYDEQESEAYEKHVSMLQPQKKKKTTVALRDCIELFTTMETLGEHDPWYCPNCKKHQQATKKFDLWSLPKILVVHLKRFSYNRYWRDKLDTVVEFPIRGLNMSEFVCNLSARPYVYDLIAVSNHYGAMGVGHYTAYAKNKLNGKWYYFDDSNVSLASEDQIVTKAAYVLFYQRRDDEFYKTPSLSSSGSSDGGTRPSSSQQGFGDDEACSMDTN
Method in brief: as §1

Measured: log2 ratio of Biotin-Ahx-Ub-VS probe labelling

O=C(CCl)Nc1cc(Cl)ccc1C(=O)O
inactive: [1] 0.243 | [2] 0.209 | [3] 0.105 | [4] 0.562 | [5] 0.12
